Experimental data: the supplement of paper PMC10849652
The full data set covers some 7,900 targets. This sample favours those with a hit. About 0.6% of all pairs of compound and target were hits. Unmarked numbers belong to inactive results.

What was measured:
Experiment in all cases: log2 fold change, soluble protein after heating vs DMSO (PISA); higher = thermal stabilisation; K562 cells, 10 uM, 30 min; active = over 0.2 and 3.5 SD of the protein, either way, in both replicates (recomputed)
[1] = compound: CC1=C(C=C(C=C1)NC(=O)C2=CC(=CC=C2)C(C)(C)C#N)NC3=CC4=C(C=C3)N=CN(C4=O)C
Outline: (§1)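 Quantification of soluble protein used TMTpro 16plex LC-MS/MS, with channel sums equalised. Samples were the supernatant after 21,000xg for 90 min of pooled aliquots from K562 cells (2×10^6 cells/mL) treated with 10 μM compound for 30 min, heated for 3 min over 48°C-58°C, and extracted in PBS with 0.5% NP-40 at 4°C. Values, from duplicates, describe thermal stability against control samples on a log2 fold-change scale.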

[2] = compound: CC1=C(C=C(C=C1)NC(=O)C2=CC(=CC=C2)N(C)C)NC(=O)C3=CC=C(C=C3)O
Outline: as §1

[3] = compound: CC1=CC=C(C=C1)SC2=C3C=C(SC3=CN=C2)C(=O)N
Outline: as §1

[4] = compound: CC1=NC(=CC=C1)C2=C(N=C(N2)C(C)(C)C)C3=CC4=NC=CN=C4C=C3
Outline: as §1

Nexturastat A = compound: CCCCN(Cc1ccc(C(=O)NO)cc1)C(=O)Nc1ccccc1 [Nexturastat A]
Outline: as §1

vemurafenib = compound: CCCS(=O)(=O)Nc1ccc(F)c(C(=O)c2c[nH]c3ncc(-c4ccc(Cl)cc4)cc23)c1F [vemurafenib]
Outline: as §1

[5] = compound: CCCS(=O)(=O)Nc1ccc(F)c(C(=O)c2c[nH]c3ncc(Cl)cc23)c1F
Outline: as §1

[6] = compound: CCCc1cc(C)[nH]c(=O)c1CNC(=O)c1cc(-c2ccnc(N3CCN(C)CC3)c2)cc2c1cnn2C(C)C
Outline: as §1

givinostat = compound: CCN(CC)Cc1ccc2cc(COC(=O)Nc3ccc(C(=O)NO)cc3)ccc2c1 [givinostat]
Outline: as §1

barasertib = compound: CCN(CCCOc1ccc2c(Nc3cc(CC(=O)Nc4cccc(F)c4)[nH]n3)ncnc2c1)CCOP(=O)(O)O [barasertib]
Outline: as §1

[7] = compound: CC[C@@H]1C(=O)N(C)c2cnc(Nc3ccc(C(=O)NC4CCN(C)CC4)cc3OC)nc2N1C1CCCC1
Outline: as §1

volasertib = compound: CC[C@@H]1C(=O)N(C)c2cnc(Nc3ccc(C(=O)N[C@H]4CC[C@H](N5CCN(CC6CC6)CC5)CC4)cc3OC)nc2N1C(C)C [volasertib]
Outline: as §1

[8] = compound: CC[C@H](C)N1C=C(C2=C(C=C(C=C21)C3=CN=C(C=C3)N4CCNCC4)C(=O)NCC5=C(C=C(NC5=O)C)C)C
Outline: as §1

epoxomicin = compound: CC[C@H](C)[C@@H](C(=O)N[C@@H]([C@@H](C)O)C(=O)N[C@@H](CC(C)C)C(=O)[C@]1(CO1)C)NC(=O)[C@H]([C@@H](C)CC)N(C)C(=O)C [epoxomicin]
Outline: as §1

[9] = compound: CCn1c(C(=O)N(C2CC2)C2CC2)cc2c3c(ncn3C)c(Nc3cc(C)n(C)n3)nc21
Outline: as §1

[10] = compound: CCn1cc(-c2ccnc3[nH]c(-c4cccc(CN(C)C)c4)cc23)c(-c2ccc(NC(=O)N(C)C)cc2)n1
Outline: as §1

[11] = compound: CN(C)CC(=O)Nc1ccc2[nH]c(=O)c3ccccc3c2c1
Outline: as §1

rosiglitazone = compound: CN(CCOC1=CC=C(C=C1)C[C@H]2C(=O)NC(=O)S2)C3=CC=CC=N3 (racemic) [rosiglitazone]
Outline: as §1

[12] = compound: CN1C2=C(C3=C1C(=O)N(N=C3)CC4=CC(=CC=C4)N)SC(=C2)S(=O)C
Outline: as §1

[13] = compound: CN1CCC(CNc2ccc3ncc(-c4cccc(OC(F)(F)F)c4)n3n2)CC1
Outline: as §1

UniProt O75340, sequence (O75340 whole entry, looked up): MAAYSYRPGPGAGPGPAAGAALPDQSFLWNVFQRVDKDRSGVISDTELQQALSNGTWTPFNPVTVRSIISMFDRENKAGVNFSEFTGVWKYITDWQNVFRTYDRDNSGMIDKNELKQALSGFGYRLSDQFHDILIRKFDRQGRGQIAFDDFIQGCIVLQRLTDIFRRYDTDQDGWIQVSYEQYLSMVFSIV
UniProt Q8TBX8, sequence (Q8TBX8 whole entry, looked up): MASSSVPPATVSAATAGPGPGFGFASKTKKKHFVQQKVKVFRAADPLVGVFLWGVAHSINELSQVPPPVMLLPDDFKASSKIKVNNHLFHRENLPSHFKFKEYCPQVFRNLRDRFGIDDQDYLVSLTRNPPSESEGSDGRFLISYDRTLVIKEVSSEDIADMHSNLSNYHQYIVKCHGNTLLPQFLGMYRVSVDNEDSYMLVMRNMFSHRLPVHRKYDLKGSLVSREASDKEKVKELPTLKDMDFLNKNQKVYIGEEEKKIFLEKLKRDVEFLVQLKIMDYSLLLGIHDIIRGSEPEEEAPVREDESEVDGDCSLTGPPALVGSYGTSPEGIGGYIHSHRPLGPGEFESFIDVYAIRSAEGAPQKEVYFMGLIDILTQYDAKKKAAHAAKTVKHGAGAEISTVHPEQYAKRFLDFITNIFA
UniProt P28070, sequence (P28070 whole entry, looked up): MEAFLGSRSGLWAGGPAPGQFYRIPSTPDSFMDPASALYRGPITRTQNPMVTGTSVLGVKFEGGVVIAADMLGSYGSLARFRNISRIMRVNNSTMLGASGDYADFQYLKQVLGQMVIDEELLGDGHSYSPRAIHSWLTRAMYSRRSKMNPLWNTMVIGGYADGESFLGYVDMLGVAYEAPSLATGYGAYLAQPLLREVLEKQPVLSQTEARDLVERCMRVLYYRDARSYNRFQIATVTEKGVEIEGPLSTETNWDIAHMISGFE
UniProt P78356, sequence (P78356 whole entry, looked up): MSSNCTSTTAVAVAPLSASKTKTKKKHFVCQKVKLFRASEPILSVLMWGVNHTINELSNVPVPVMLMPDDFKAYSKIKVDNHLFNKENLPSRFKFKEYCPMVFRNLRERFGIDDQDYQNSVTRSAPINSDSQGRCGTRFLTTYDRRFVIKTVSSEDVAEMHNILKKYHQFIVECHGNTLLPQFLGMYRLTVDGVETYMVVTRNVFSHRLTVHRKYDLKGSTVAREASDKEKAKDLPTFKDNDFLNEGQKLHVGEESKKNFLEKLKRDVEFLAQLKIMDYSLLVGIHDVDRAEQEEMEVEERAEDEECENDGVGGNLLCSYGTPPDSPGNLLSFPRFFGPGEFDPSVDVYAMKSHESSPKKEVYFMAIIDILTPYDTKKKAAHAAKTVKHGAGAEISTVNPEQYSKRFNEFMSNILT
UniProt Q9P2B2, sequence (Q9P2B2 whole entry, looked up): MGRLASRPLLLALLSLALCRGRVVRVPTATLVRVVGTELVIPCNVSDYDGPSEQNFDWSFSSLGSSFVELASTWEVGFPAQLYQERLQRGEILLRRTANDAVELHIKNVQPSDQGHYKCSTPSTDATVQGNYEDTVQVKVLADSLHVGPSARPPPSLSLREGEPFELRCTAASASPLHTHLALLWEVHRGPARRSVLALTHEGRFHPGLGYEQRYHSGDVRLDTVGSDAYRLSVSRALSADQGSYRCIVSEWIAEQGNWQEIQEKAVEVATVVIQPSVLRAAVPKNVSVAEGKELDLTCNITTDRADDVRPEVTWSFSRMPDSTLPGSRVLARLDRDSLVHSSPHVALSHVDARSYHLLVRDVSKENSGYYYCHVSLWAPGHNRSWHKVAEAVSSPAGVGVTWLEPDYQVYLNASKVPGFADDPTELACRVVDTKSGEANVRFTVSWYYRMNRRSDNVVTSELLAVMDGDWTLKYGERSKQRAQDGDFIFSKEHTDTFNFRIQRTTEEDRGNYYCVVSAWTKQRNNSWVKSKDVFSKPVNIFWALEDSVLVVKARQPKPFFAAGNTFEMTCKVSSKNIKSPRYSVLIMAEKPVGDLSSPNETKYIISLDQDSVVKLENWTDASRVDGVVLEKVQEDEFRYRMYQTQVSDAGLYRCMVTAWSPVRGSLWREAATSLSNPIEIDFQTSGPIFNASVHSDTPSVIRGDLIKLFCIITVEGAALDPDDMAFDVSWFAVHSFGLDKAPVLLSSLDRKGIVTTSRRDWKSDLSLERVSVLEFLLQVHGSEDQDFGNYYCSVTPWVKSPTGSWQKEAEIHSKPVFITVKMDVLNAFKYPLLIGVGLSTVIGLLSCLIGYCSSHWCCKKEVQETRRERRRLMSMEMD
UniProt P48556, sequence (P48556 whole entry, looked up): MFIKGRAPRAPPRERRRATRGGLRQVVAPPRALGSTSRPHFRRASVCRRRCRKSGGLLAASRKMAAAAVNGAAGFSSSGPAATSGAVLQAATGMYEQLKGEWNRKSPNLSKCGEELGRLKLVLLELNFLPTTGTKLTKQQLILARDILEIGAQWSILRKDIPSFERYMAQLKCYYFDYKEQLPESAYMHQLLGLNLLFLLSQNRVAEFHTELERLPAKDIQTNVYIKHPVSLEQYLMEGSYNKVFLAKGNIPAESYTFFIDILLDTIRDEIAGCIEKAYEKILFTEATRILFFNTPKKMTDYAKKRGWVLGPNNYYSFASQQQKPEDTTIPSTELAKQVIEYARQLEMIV
UniProt Q6P4A8, sequence (Q6P4A8 whole entry, looked up): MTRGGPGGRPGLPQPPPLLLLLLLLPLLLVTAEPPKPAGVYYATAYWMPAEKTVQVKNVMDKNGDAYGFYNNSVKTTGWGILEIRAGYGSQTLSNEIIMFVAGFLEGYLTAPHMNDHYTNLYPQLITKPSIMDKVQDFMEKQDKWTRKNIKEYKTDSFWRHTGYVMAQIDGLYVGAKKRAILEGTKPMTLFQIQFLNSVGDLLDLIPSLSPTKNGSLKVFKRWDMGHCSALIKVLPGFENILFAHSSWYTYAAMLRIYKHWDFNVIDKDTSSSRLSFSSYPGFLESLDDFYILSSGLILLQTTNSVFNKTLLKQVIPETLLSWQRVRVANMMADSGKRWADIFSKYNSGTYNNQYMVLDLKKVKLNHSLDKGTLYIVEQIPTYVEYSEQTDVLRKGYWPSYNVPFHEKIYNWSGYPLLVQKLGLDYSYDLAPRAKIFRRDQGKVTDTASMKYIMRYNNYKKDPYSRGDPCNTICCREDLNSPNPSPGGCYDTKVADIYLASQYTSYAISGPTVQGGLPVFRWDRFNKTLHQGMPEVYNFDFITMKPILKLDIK
UniProt P48426, sequence (P48426 whole entry, looked up): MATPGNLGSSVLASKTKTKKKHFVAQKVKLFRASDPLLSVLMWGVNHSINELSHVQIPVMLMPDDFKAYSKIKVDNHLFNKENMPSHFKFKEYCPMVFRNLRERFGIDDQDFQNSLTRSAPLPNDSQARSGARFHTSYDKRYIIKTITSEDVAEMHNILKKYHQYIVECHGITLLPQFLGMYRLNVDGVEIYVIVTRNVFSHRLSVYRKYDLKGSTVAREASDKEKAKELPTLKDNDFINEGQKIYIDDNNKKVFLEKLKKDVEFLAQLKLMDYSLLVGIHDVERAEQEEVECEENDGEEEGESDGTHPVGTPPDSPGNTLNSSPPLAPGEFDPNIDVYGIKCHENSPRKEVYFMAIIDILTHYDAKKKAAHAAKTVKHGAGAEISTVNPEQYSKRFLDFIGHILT
UniProt Q99575, sequence (Q99575 whole entry, looked up): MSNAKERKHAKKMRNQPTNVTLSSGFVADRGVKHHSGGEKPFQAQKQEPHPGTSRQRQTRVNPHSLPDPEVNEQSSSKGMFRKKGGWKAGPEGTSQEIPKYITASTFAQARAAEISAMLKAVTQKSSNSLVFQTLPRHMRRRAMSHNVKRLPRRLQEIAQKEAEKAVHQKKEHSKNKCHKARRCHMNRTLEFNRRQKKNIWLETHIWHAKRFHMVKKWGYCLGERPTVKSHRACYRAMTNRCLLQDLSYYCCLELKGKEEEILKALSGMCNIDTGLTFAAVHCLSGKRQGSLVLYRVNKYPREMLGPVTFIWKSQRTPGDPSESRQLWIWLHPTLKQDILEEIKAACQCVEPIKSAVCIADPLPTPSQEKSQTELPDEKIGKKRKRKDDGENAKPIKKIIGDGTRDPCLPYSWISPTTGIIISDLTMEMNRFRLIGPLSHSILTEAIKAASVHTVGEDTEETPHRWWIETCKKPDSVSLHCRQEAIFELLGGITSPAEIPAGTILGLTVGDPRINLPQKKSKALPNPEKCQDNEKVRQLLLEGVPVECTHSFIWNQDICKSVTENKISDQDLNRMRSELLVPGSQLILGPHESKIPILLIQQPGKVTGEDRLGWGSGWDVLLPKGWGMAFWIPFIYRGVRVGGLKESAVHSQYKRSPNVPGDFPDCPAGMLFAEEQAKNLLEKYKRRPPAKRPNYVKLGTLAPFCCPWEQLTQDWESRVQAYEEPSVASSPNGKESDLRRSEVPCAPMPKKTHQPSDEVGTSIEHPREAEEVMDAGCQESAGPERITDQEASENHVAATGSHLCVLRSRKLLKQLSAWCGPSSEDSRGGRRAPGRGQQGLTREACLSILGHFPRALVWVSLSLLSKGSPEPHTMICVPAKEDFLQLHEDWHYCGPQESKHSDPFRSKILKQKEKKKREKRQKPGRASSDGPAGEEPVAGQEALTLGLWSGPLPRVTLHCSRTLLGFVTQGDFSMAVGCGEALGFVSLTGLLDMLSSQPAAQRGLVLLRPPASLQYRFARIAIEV
UniProt Q8WUA2, sequence (Q8WUA2 whole entry, looked up): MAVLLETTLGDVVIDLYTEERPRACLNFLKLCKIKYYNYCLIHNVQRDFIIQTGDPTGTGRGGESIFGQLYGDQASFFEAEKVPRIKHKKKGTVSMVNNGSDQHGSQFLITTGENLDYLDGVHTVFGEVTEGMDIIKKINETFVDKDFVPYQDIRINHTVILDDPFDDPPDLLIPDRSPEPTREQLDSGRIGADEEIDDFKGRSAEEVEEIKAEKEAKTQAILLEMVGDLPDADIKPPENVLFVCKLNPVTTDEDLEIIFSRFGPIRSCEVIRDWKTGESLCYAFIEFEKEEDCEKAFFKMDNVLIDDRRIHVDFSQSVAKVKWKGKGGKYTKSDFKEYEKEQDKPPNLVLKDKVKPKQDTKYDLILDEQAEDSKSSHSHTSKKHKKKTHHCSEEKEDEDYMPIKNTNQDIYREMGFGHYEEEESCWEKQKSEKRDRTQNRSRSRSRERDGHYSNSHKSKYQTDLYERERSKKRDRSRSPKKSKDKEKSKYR

Row | Target | log2 fold change [1] | log2 fold change [2] | log2 fold change [3] | log2 fold change [4] | log2 fold change (Nexturastat A) | log2 fold change (vemurafenib) | log2 fold change [5] | log2 fold change [6] | log2 fold change (givinostat) | log2 fold change (barasertib) | log2 fold change [7] | log2 fold change (volasertib) | log2 fold change [8] | log2 fold change (epoxomicin) | log2 fold change [9] | log2 fold change [10] | log2 fold change [11] | log2 fold change (rosiglitazone) | log2 fold change [12] | log2 fold change [13]
1 | PSMB4 (UniProt P28070) | -0.026 | 0.02 | -0.075 | -0.031 | 0.023 | -0.027 | -0.029 | 0.008 | -0.008 | -0.052 | 0.073 | 0.114 | -0.043 | -0.202 | 0.011 | 0.031 | -0.028 | -0.045 | 0.021 | 0.057
2 | POP1 (UniProt Q99575) | 0.03 | -0.001 | 0.004 | -0.02 | -0.011 | -0.004 | 0.021 | 0.018 | -0.009 | -0.042 | 0.069 | 0.092 | 0.02 | -0.001 | 0.006 | 0.028 | -0.019 | -0.025 | -0.009 | 0.075
3 | PTGFRN (UniProt Q9P2B2) | -0.044 | -0.025 | 0.006 | -0.012 | -0.021 | 0.013 | -0.045 | -0.03 | 0.007 | -0.043 | 0.032 | 0.008 | 0 | 0.014 | 0.022 | -0.049 | -0.01 | 0.025 | -0.104 | 0.181
4 | PSMD8 (UniProt P48556) | 0.044 | 0.047 | -0.056 | -0.045 | 0.128 | -0.082 | -0.073 | 0.022 | -0.04 | -0.034 | 0.054 | 0.25 | -0.01 | -0.286 (active) | 0.022 | 0.039 | -0.037 | -0.048 | 0.035 | 0.016
5 | PSMB6 (UniProt P28072) | 0.002 | 0.306 | -0.036 | -0.001 | -0.019 | -0.038 | -0.062 | -0.024 | -0.025 | -0.04 | 0.029 | 0.195 | -0.055 | -0.241 (active) | 0.013 | 0.259 | -0.019 | -0.027 | 0.053 | 0.03
6 | PGM3 isoform 4 (UniProt O95394) | 0.013 | -0.073 | 0.021 | 0.04 | -0.01 | 0.017 | 0.04 | 0.008 | -0.044 | 0.017 | 0.003 | 0.052 | 0.092 | 0.014 | -0.034 | -0.038 | 0.026 | 0.066 | -0.084 | -0.235 (active)
7 | POLR2B (UniProt P30876) | 0.009 | -0.044 | 0.041 | 0.016 | 0.054 | 0.006 | 0.041 | 0.005 | -0.005 | 0.008 | 0.064 | -0.128 | -0.018 | -0.008 | -0.046 | 0.023 | -0.015 | 0.037 | 0.03 | 0.031
8 | PPP6R1 (UniProt Q9UPN7) | 0.014 | 0.023 | 0.022 | 0.036 | -0.1 | 0.08 | 0.018 | -0.001 | -0.018 | -0.025 | -0.098 | -0.297 (active) | 0 | -0.033 | 0.029 | 0.026 | 0.053 | 0.026 | -0.007 | -0.048
9 | PDE4DIP isoform 4 (UniProt Q5VU43) | -0.027 | -0.049 | -0.012 | -0.044 | 0.358 (active) | -0.034 | -0.01 | -0.023 | 0.021 | 0.083 | 0.013 | 0.005 | -0.071 | -0.012 | -0.004 | -0.009 | -0.035 | 0.003 | -0.046 | 0.006
10 | PPIL4 (UniProt Q8WUA2) | 0.006 | -0.02 | -0.06 | -0.007 | 0.145 | 0.001 | 0 | 0.04 | 0.045 | 0 | -0.024 | -0.253 (active) | 0.043 | 0.011 | -0.051 | 0.047 | 0.007 | -0.03 | 0.022 | -0.098
11 | PIP4K2A (UniProt P48426) | -0.027 | -0.061 | 0.017 | -0.005 | -0.051 | -0.044 | 0.004 | -0.01 | -0.052 | 0.022 | 0.602 (active) | 0.768 (active) | -0.055 | 0.018 | -0.049 | -0.052 | -0.021 | -0.009 | 0.04 | 0.114
12 | PIP4K2C (UniProt Q8TBX8) | -0.003 | -0.06 | 0.073 | 0.007 | -0.046 | -0.035 | 0 | -0.029 | -0.047 | -0.016 | 1.12 (active) | 1.19 (active) | -0.096 | -0.022 | 0.001 | 0.05 | -0.016 | 0.046 | 0.699 | 0.384
13 | PLBD1 (UniProt Q6P4A8) | 0.005 | -0.023 | 0.032 | -0.039 | 0.005 | 0.069 | -0.014 | 0.006 | -0.013 | 0.027 | -0.063 | -0.076 | -0.022 | -0.016 | -0.005 | -0.028 | 0.088 | -0.049 | -0.01 | -0.352 (active)
14 | PNPLA8 (UniProt Q9NP80) | 0.001 | 0.026 | 0.007 | -0.027 | 0.041 | -0.002 | -0.005 | 0.084 | 0.067 | 0.066 | -0.048 | -0.184 | -0.07 | 0.112 | -0.01 | -0.07 | 0.029 | 0.069 | 0.003 | -0.262 (active)
15 | PIP4K2B (UniProt P78356) | -0.055 | -0.048 | 0.033 | 0.026 | -0.088 | 0.045 | 0.02 | 0.039 | -0.076 | 0.004 | 0.573 (active) | 0.776 (active) | -0.089 | 0.015 | -0.036 | -0.054 | 0.029 | 0.005 | 0.172 | 0.231
16 | PDCD6 (UniProt O75340) | 0.013 | 0.039 | -0.001 | 0.032 | -0.032 | -0.025 | 0.023 | -0.089 | -0.017 | 0.004 | -0.157 | -0.283 (active) | -0.006 | 0.031 | -0.005 | -0.01 | 0.007 | 0.025 | -0.041 | -0.057
